Shown are actives, neighbours in structure and some others; about 3.4% of the full set was active somewhere.
JMJD2E inh: qHTS Assay for Inhibitors of Human Jumonji Domain Containing 2E (JMJD2E). 230,000 tested, 1.6% active. Lysine-specific demethylase 4E (Homo sapiens), B2RXH2. JMJD2E catalytic domain, FDH-coupled NADH fluorescence (FDH is formaldehyde dehydrogenase). Potency, µM (top dose mostly 57.1 µM), for the others: at the highest dose activity change, negative = inhibition, usual class: inhibitors; active means well fitted inhibition curve with a large enough effect, not every such curve was filed as active; inconclusive means small, poorly fitted or top-dose-only effect, or another doubt; inactive means no such curve, though single readings can be large or run the other way;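 further: 0% = wells with enzyme and -100% = buffer wells without enzyme; nearly all actives have a fitted effect of over 50% in size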
Target sequence (B2RXH2 1-337 limits assumed): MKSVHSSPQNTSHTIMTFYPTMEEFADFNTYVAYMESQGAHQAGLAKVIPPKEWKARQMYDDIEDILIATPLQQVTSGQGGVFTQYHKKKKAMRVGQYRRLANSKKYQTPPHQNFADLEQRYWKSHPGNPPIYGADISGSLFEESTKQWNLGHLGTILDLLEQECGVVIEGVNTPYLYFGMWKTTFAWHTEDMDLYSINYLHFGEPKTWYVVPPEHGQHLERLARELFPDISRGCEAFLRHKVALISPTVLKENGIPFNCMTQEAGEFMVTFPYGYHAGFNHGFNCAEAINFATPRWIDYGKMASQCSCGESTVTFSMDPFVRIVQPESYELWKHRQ
Tau ThT inhib: qHTS for Inhibitors of Tau Fibril Formation, Thioflavin T Binding; recombinant tau K18 P301L, heparin-induced fibrillization, ThT fluorescence; Potency, µM (highest dose often 57.4 µM), inactives show top-dose activity, negative = inhibition, actives largely listed as inhibitors; AID 1460, 2008; 270,000 tested, 2.1% active; Microtubule-associated protein tau (Homo sapiens), P10636; further: nearly all actives have a fitted effect of over 55% in size
Target sequence (P10636 561-689 P618L limits assumed): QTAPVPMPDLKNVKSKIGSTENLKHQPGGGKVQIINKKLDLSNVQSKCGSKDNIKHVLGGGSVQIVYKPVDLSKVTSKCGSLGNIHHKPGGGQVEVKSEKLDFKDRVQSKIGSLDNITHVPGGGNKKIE
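Using a mix of unlabeled (15 uM) and Alexa 594-labeled (0.24 uM) tau K18 P301L, heparin-triggered fibrillization over 6 hr at 37 C was scored by ThT fluorescence.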
GoLoco inh red: qHTS Assay for Inhibitors of RGS12 GoLoco Motif Activity (Red Fluorophore); Gai1:RGS12 GoLoco peptide FP, rhodamine, 10 min; Guanine nucleotide-binding protein G(i) subunit alpha-1 (Homo sapiens), P63096; Potency, µM (top dose mostly 61.6 µM), for the others: at the highest dose activity, negative = inhibition, usual class: inhibitors; 230,000 tested, 0.44% active; active means well fitted inhibition curve with a large enough effect, not every such curve was filed as active; inactive means no such curve, though single readings can be large or run the other way; further: nearly all actives have a fitted effect of over 30% in size
Tau fluor cs: Counterscreen qHTS for Inhibitors of Tau Fibril Formation, Fluorescence Polarization; tau K18 P301L (four-repeat tau fragment) Alexa594 fluorescence, heparin fibrillization; Potency, µM (top dose mostly 57.7 µM), for inactives: top-dose activity change, negative = decrease; 280,000 tested, 0.93% active; further: nearly all actives have a fitted effect of over 55% in size
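Human K18 P301L tau (15 uM unlabeled plus 0.24 uM Alexa 594-labeled, final) in 100 mM sodium acetate pH 7 was mixed with compound and 20 uM heparin and incubated 6 hr at 37 C.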
Tau FP inhib: qHTS for Inhibitors of Tau Fibril Formation, Fluorescence Polarization | K18 P301L tau heparin fibrillization, Alexa594 FP, 6 h | Potency, µM (highest dose often 57.7 µM), without a hit: at the top dose activity, negative = inhibition, usual class: inhibitors | 280,000 tested, 0.39% active | AID 1468, 2008; further: nearly all actives have a fitted effect of over 55% in size
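FP of Alexa 594-tau after heparin (20 uM) induction. Substrate: human K18 P301L, 15 uM unlabeled, 0.24 uM labeled. Buffer 100 mM sodium acetate pH 7. 6 hr, 37 C.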
* hit, by the source's call; ? = inconclusive; . = not tested or not shown; [ ] = another dose, or the depositor's remark. Unless noted, the call rests on the fitted dose curve; in most records, active means well fitted curve in the direction sought with a large enough effect; inconclusive means small, poorly fitted or top-dose-only effect, or another doubt; inactive means no such curve, though single readings can be large; an effect the other way counts as inactive or inconclusive. Unless noted, on the % scale 0 is the no-effect control and ±100 the full control effect; potency means the concentration at half of the fitted maximal effect.

SMILES	JMJD2E inh	Tau ThT inhib	GoLoco inh red	Tau fluor cs	Tau FP inhib
CCOc1ccc(NC(=O)c2c(NCc3cccs3)sc3c2CCCCC3)cc1	.	?	.	?	-4%
C(=N\Nc1nc(-c2ccccn2)nc2ccccc12)/c1ccccc1	8.9µM*	-11%	0%	?	-14%
Cc1ccc(S(=O)(=O)Nc2nsc(N)n2)cc1	1%	11µM*	7%	-23%	18µM*
N#CC1=C2SCN(C3CCCCC3)CN2C(=O)CC1c1ccc(F)cc1 (centres undefined)	.	28µM*	.	-11%	?
O=C(O)c1ccc(N/N=C/c2cccc3cccnc23)cc1	?	.	22%	-17%	7%
Cc1cc2c(cc1NS(=O)(=O)c1ccc(Br)cc1)n(C)c(=O)c(=O)n2C	.	-7%	.	-3%	-3%
CCN(CC)c1ccc(NC2CC(=O)N(CCc3ccc(OC)cc3)C2=O)cc1 (centres undefined)	13µM*	11µM*	9%	?	?
COc1ccc(-c2[nH]c(-c3ccc(C)cc3)nc2SCC(=O)Nc2nccs2)cc1	2%	?	-4%	18µM*[quencher]	?
CCN1C(=O)C2(c3ccccc31)c1c(oc3ccc(C)cc3c1=O)C(=O)N2CCCOC(C)C (centres undefined)	.	0%	.	-6%	0%
COc1cc([N+](=O)[O-])cc(/C=N/NC(=O)c2cc(C)nc3ccccc23)c1O	25µM*	14µM*	9%	-22%	-8%
COC(=O)c1ccc(N/N=C/c2cc([N+](=O)[O-])cc(OC)c2O)cc1	-1%	?	20%	?	13%
Cc1c(N/N=C(\C#N)C(=O)c2ccc(Cl)cc2)c(=O)n(-c2ccccc2)n1C	6%	0%	8%	-6%	-2%
CC(=O)c1cc(-c2ccc(F)cc2)n(CCC(=O)Nc2nc3c(C)cccc3s2)c1C	.	10%	.	-2%	-5%
NC(C(=O)NC1C(=O)N2C(C(=O)O)=C(Cl)CSC12)c1ccccc1 (centres undefined)	?	14µM*	-15%	-20%	?
O=C(O)CCn1c(SCc2cccc3ccccc23)nc2ccccc21	4%	-19%	7%	-10%	-3%
CC(=O)Nc1ccc(S(=O)(=O)NC2=C(N3CCN(c4ccc(F)cc4)CC3)C(=O)c3ccccc3C2=O)cc1	?	5.6µM*	-13%	13µM*[quencher]	?
Cc1ccc(S(=O)(=O)CC(=O)Nc2sc3c(c2C#N)CCCC3)cc1	.	-6%	.	-2%	1%
O=C(Nc1cccc([N+](=O)[O-])c1)Nc1cccc([N+](=O)[O-])c1	-13%	?	2%	?	-14%
CN(C)c1ccc(C(=S)NCc2ccco2)cc1	-13%	10µM*	50%	?	-15%
CN(C)c1nc(N)nc(CSc2nc3cc(Cl)ccc3o2)n1	4%	-12%	17%	0%	-1%
O=C(N/N=C/C(Br)=C/c1ccccc1)C(O)c1ccccc1 (centres undefined)	-2%	-12%	9%	?	-13%
COc1ccc(C(=O)N(Cc2sccc2C)C2CCS(=O)(=O)C2)cc1Cl (centres undefined)	.	-9%	.	-23%	-9%
CCCCN1C(=O)/C(=C(/C#N)C(=O)N2CCCC2)c2ccccc21	3%	?	-5%	-7%	-12%
COc1cc(S(=O)(=O)NCCc2c(C)[nH]c3ccccc23)c(C)cc1C	.	?	.	13µM*[quencher]	?
COc1ccc2[nH]cc(CCNc3ccnc(-c4ccc5c(c4)OCO5)n3)c2c1	.	.	-2%	.	.
Cc1ccc(C(=O)Nc2nc(-c3ccccn3)cs2)o1	?	?	24%	-28%	-6%
CC(=O)Nc1ccc(Nc2c3c4c(cccc4n(C)c2=O)C(=O)c2ccccc2-3)cc1	0%	?	14µM*	-27%	?
O=C(Nn1c(O)c(C=C2N=c3ccccc3=N2)sc1=S)c1ccccc1	1%	14µM*	32%	14µM*[quencher]	-2%
Cc1ccc(NC(=S)NCCc2c[nH]c3ccccc23)cc1	1%	?	11%	?	?
